The values below come from PubChem BioAssay (NCI).

Values joined by “and” are separate entries in the source; they are usually repeats but may differ in a detail not shown here. Equal entries are not always repeated. This is part of a sample that, as a whole, favours compounds with a hit. Of some 83,000 tested, about 20% had one in any assay.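 Interpretation: 100, growth as untreated; towards 0, rising growth inhibition; 0, no net growth; 0 to -100, cell death. Compounds scoring below 10 were considered active.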 Active and inactive are the calls of the source.

One assay has as its system HCT-15 colon. The assay is described as follows: NCI-60 one-dose screen, 48 h (100 = growth as untreated, 0 = no growth, -100 = all killed). The following applies: 10 µM. The procedure: Growth inhibition of the HCT-15 human tumor cell line is measured as a screen for anti-cancer activity. Cells are grown in 96 well plates and exposed to the test compound for 48 hours. Compounds are tested at a single concentration, which is 10^-5 M for most compounds. The reported endpoint is percent growth (GI% or GIPRCNT), where numbers from 0 - 100% represent growth inhibition, and numbers from -100% - 0 represent cell death. For example, a value of 40 represents 60% growth inhibition. A value of 0 means no net growth occurred over the course of the experiment. A value of -40 indicates 40% of cells at the beginning of the experiment died by the end of the experiment. A value of -100 means all cells are dead at the end of the experiment.
NCI-60 Human Tumor Cell Lines Screen was performed using the standard one-dose NCI protocol, which is described in more detail at https://dtp.cancer.gov/discovery_development/nci-60/default.htm.
Compounds with GIPRCNT values below 10 were considered active. Activity score was based on GIPRCNT using the following formula: […]
Score is 0 for GIPRCNT values of 100 or above, 50 for GIPRCNT values of 0, and 100 for GIPRCNT values of -100.
For `S=c1nc[nH]c2nc[nH]c12`, the growth is 39.1% (inactive).

As to `CS/C(=C\c1ccc(C(=O)c2ccc(C)cc2)n1C)S(C)=O` (stereo not given), the growth was 87.6% (inactive).

Staying with this assay, now noted: 10 µM unless noted.
As to `CC(C)(C)C1=CC(=O)C(C(C)(C)C)=CC1=O`, the growth is 97.9% (inactive) and 105% (inactive).

On to `O=C(N=C1C(=O)C2(CCCCC2)C2(N=C(c3ccccc3)OC2=O)C12CCCCC2)c1ccccc1` (stereo not given), for which the growth is 62.3% (inactive).

In the case of `CCOC(=O)C1=C(C)NC(C)=C(C(=O)OCC)C1`, the growth is 108% (inactive) and 90.8% (inactive).

Regarding `CCOC(=N)c1ccc(C(=N)OCC)cc1`, the growth was 96.4% (inactive).

For the compound `COC(=O)C(Cc1cn(C(C)=O)c2ccccc12)P(=O)(OC)OC` (stereo not given), the growth was 103% (inactive).

With `Nc1[nH][nH]c(=O)c1N=Nc1ccccc1`, the growth was 96.3% (inactive) and 106% (inactive).

For the compound `Cc1cnc(N)s1`, the growth was 105% (inactive).

Turning to `CC(=O)c1cc2ccccc2o1`, the growth was 99.6% (inactive).

For the compound `CC(=O)/C(N=Nc1ccc(S(=O)(=O)c2ccc(N=N/C(C(C)=O)=C(/C)O)cc2)cc1)=C(\C)O`, the growth was 106% (inactive).

Take `CCOP(=O)(OCC)/C(C#N)=C/c1c(C)[nH]c2ccccc12`: the growth was 108% (inactive).

Take `COc1ccc(CCNC(=S)NN)cc1OC`: the growth is 123% (inactive).

As for `CC(C)(C)OC(=O)CC1(O)CCCCC1`, the growth was 105% (inactive).

For the compound `CC1CC(O)CC(C)(C)C1.CC1CC(O)CC(C)(C)C1.CC1CC(O)CC(C)(C)C1.CC1CC(O)CC(C)(C)C1.[Ti]` (stereo not given), the growth was 110% (inactive).

`COc1ccc(/C=N/Nc2nc3ccccc3s2)cc1`: the growth is 90.4% (inactive).

As for `CCOC(=O)CN1CCC(C(=O)OCC)CC1`, the growth is 125% (inactive).

In the case of `CSc1nc(N)c(N)c(N)n1`, the growth was 111% (inactive).

Turning to `CC(=O)Nc1ccc2oc(=O)ccc2c1`, the growth is 107% (inactive).

For the compound `O=[N+]([O-])c1ccc(NC2CCCCC2)nc1`, the growth is 106% (inactive) and 102% (inactive).

Turning to `CCOC(=O)C1=CC(=O)CC(C)(C)O1`, the growth was 101% (inactive) and 103% (inactive).

As for `CCCC(=O)Oc1ccc2ccccc2c1`, the growth is 109% (inactive).

In the case of `CN(C)CC(CN(C)C)C(O)c1ccccc1` (stereo not given), the growth is 99.3% (inactive).

Consider `C(#CCN1CCOCC1)CCCN1CCOCC1`, for which the growth was 91% (inactive) and 99.6% (inactive).

For `CCN(CC)C(CC(=O)c1ccccc1)C(=O)c1ccccc1` (stereo not given), the growth is 64.6% (inactive).

In the case of `CCOC(C)=N`, the growth was 105% (inactive).

`OCCSc1ccc(Cl)cc1`: the growth was 104% (inactive) and 102% (inactive).

With `Nc1c(Cl)cc2c(c1Br)C(=O)c1ccccc1C2=O`, the growth is 88.9% (inactive).

In the case of `CC1(C)CC(=O)NC1=O`, the growth was 110% (inactive).

On to `Cc1onc(-c2c(F)cccc2Cl)c1-c1ncc(-c2ccc(Cl)cc2)o1`, for which the growth is 29.5% (inactive) and 16.4% (inactive).

As to `O=[N+]([O-])c1ccc(NC(c2ccccc2)c2ccc3cccnc3c2O)cc1` (stereo not given), the growth was 32.5% (inactive).

Consider `COc1ccc(CCN=Cc2ccc(Cl)cc2)cc1OC`, for which the growth is 106% (inactive).

Regarding `CN(C=O)c1ccccc1`, the growth is 95.1% (inactive).

As to `CC(=O)c1cccc(OC(=O)c2ccccc2)c1`, the growth is 127% (inactive).

For the compound `OC(CC(c1ccccc1)c1cccc2ccccc12)(c1ccccc1)c1ccccc1` (stereo not given), the growth is 78.9% (inactive) and 68.3% (inactive).

As for `O=C1C(=O)c2ccccc2C(O)=C1CC=C(Cl)Cl`, the growth was 25.8% (inactive) and 30.7% (inactive).

As to `COC(=O)CCOc1ccccc1`, the growth is 101% (inactive).

Turning to `NNc1ncnc2cccc(Cl)c12`, the growth is 97.8% (inactive).

The same assay, now with this note: 50 µM.
On to `S=c1nc[nH]c2nc[nH]c12`, for which the growth was 15.6% (inactive).

Still in this assay, the particulars now being: 100 µM.
For `CS/C(=C\c1ccc(C(=O)c2ccc(C)cc2)n1C)S(C)=O` (stereo not given), the growth is 55.1% (inactive).
